In all, about 31,000 sequences went through this assay and about 1,400 (4.5%) were called active. Many of the other results were omitted from the sample, so actives are more common in it than they were. Values without a mark were called inactive.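 Rule for the calls: active = median seed-adjusted z-score above 1 or below -1; inactive = the rest.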
Assay: Novel Modifiers of Survival Motor Neuron (SMN) Protein: Gene Identification via Genome-wide siRNA Screen;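 note: luminescence tracks full-length SMN protein made from the SMN2 reporter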
Conditions: HEK293T SMN2-luciferase reporter, siRNA knockdown, 72 h; actives lie on both sides
How it was run: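 Genome-wide siRNA screen (10418 genes, 3 siRNAs each, 1 pmol per well) by reverse transfection in HEK293T cells stably carrying an SMN2-luciferase reporter; luminescence after 72 hours, normalized to negative-control siRNA, log10-transformed, MAD-scored.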
For CCGUCAUUGUCAACCGGAATT against SLC4A5, the median seed-adjusted z-score was 1.3 (active). In the case of CUACCAGGCUUAAUAGGAATT against GFM2, the median seed-adjusted z-score was 0.26. For AAGGGAAAGUGUACUGGUATT against MMP23B, the median seed-adjusted z-score was 0.288. Sequence GGAUGAUAAUGCUAAUCCATT against PPP1R3A has a median seed-adjusted z-score of -0.241. In the case of GCACGAAAAUCCCGACAUATT against DDX54, the median seed-adjusted z-score was 0. For GCCAGAAUCCUUUAGCAGUTT against CRTC1, the median seed-adjusted z-score was 0.00363. In the case of GGACGUGACCAUCAUGUACTT against IRF7, the median seed-adjusted z-score was -0.304. CCAGCAAUGAGAAAAAUCUTT against HOXA2 gave a median seed-adjusted z-score of 0.335. For GCCUUCUGAUGGUAGAUCUTT against RANBP17, the median seed-adjusted z-score was -0.123. Work on GGCUUUUUGCUACAGAUGATT against OSGEP yielded a median seed-adjusted z-score of 0.0178. Sequence CCAUGGGAAUCCAAUCUGUTT against PTTG1 has a median seed-adjusted z-score of -0.459. In the case of AGGCCUUUCUUACCCAGAATT against MAP2K1, the median seed-adjusted z-score was 0.942. In the case of GGUCAUGGAUGUGCACGAUTT against KRT14, the median seed-adjusted z-score was -0.127. Sequence GCUUCUCAUGGGAUCAAAATT against PGCP has a median seed-adjusted z-score of 0.145. In the case of AGAGAGUGGUUUUUCCUCCTT against WWP2, the median seed-adjusted z-score was -0.685. CGGGUACUGCUACACCUUUTT against SLC22A8 showed a median seed-adjusted z-score of 0.175. With GAGUUACAGCUGAUCAAAATT against VPS26A the median seed-adjusted z-score was -1.55 (active). For CCAUCAAACUUGCAUCCCUTT against ISX, the median seed-adjusted z-score was 1.99 (active). CCAUAGCAGUAAUGAUACATT against GRIN3A showed a median seed-adjusted z-score of 0.241. In the case of UCAAUAAACUGCACGAAUATT against HS3ST1, the median seed-adjusted z-score was 1.21 (active). GCAAGCUGCUGAUCGAGUUTT against KAT5 showed a median seed-adjusted z-score of 0.32. Sequence GGAGAUCCGUGAUGUAACATT against RUVBL2 has a median seed-adjusted z-score of -0.0764. For GGCCUAUGCAAAAAGAGGATT against BAD, the median seed-adjusted z-score was 0. For CCCAAUUCAGAUUACUACATT against POLN, the median seed-adjusted z-score was -0.129. In the case of GAAGGAGACUAAUGAGCAATT against FGD4, the median seed-adjusted z-score was -0.0017. In the case of CCUACUUCGGAGUCUAUGATT against SLC25A4, the median seed-adjusted z-score was -0.379. For GUACAGGGAGCAGAUCAAATT against HRAS, the median seed-adjusted z-score was -0.85. Work on AAGUCUCAUUCGUGGUUGATT against ST6GALNAC6 yielded a median seed-adjusted z-score of 0.367. Work on GCAAAGACCAUAAGAUUUATT against MYST1 yielded a median seed-adjusted z-score of 0. Work on GGAUCUCAUGAGGCGAAUATT against EIF5 yielded a median seed-adjusted z-score of 0.362. GCGUGAUCCUUGCCUCUAATT against GDPD4 showed a median seed-adjusted z-score of 0.0109. GGAGAUCUAUUCAAUGGGATT against SRPK1 showed a median seed-adjusted z-score of 0.37. In the case of GAAUGCUGUUUAUCUUAAUTT against PNPLA1, the median seed-adjusted z-score was 0.00692. GCAGCUAUCUCUGUACAGATT against MAPK8IP3 showed a median seed-adjusted z-score of 0.734. For GCAUGGAUGCUUCUAGACATT against AKAP9, the median seed-adjusted z-score was -1.22 (active). For AGUGGACAACAGAACAAUATT against SNRPG, the median seed-adjusted z-score was -3.09 (active). Work on GGACUUACACUCUUAGGAATT against MAOB yielded a median seed-adjusted z-score of 0. For GCCUCUACAGCAGAAGAAATT against LAMB2, the median seed-adjusted z-score was 1.12 (active). UGACAGUGACGGAUGCUAATT against OPLAH showed a median seed-adjusted z-score of -0.233. GGAUGACAUUAGCAGGUAUTT against ERCC6 showed a median seed-adjusted z-score of 0.0421. With GGAAGAAGGUUCUCAAACATT against RETSAT the median seed-adjusted z-score was -1.7 (active). In the case of GCUUUGGAAGAAUACGUUATT against NR2F2, the median seed-adjusted z-score was 0.129. Sequence GGCCUUAGAUGAGUCCCUATT against PABPN1 has a median seed-adjusted z-score of -0.757. In the case of CAUCCUCAUUUGAAACCGUTT against CREBL1, the median seed-adjusted z-score was -0.348. CGAUCACUUCCUACAGUCUTT against RGR gave a median seed-adjusted z-score of 0.217. GGACCCAGUAUUUCAGGAATT against SFXN4 gave a median seed-adjusted z-score of -0.174. In the case of GCAUCAGCUCACAACAAAATT against SF3B4, the median seed-adjusted z-score was -2.56 (active). For GACUGCUGCUUAUCAACAATT against SPR, the median seed-adjusted z-score was 0.0329. With CUAUGAGGAAUGUCGCAGATT against XPO1 the median seed-adjusted z-score was 1.12 (active). For GCACGAGGUUUUCACCUAUTT against SRMS, the median seed-adjusted z-score was -1.58 (active). In the case of GACUGUCUUUGAAAAGAGATT against HESX1, the median seed-adjusted z-score was 0.3. CCAAGAACCCGGAGAAGUATT against EXOC7 showed a median seed-adjusted z-score of -0.231. With CGCCCAACCUUACUACCUUTT against TXNDC14 the median seed-adjusted z-score was -2.39 (active). For GAUGAUCUGUGAGACCAAATT against BOC, the median seed-adjusted z-score was -0.0192.

From PubChem BioAssay AID1347426 (Functional Genomics Laboratory (NCATS/FGL), 2020)
